Screening results deposited in PubChem BioAssay by National Center for Advancing Translational Sciences (NCATS).
BAZ2B block = blocks human BAZ2B. 360,000 tested, 4.4% active. Q9UIF8. Potency, µM (top dose mostly 114 µM), for inactives: at the highest dose activity change, negative = inhibition, hits mostly inhibitors. AlphaScreen BAZ2B-H3K14Ac peptide displacement; further: on the % scale 0 is the no-effect control and ±100 the full control effect; nearly all actives have a fitted effect of over 60% in size
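Compounds, titrated to a top concentration of 110 uM, were incubated 30 min at room temperature with preformed BAZ2B/acetyl-K14 H3 peptide complex (50 nM each). Proximity signal was measured by AlphaScreen after 20 min with beads.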
HP1b binding inh = HP1-beta chromodomain-methylated histone interaction inhibition; P83916; AlphaScreen HP1-beta / biotin-H3K9me3 peptide binding; Potency, µM (titrated, usually from 114 µM), without a hit: at the top dose activity change, negative = inhibition, hits mostly inhibitors; 390,000 tested, 0.56% active; AID 540317; further: nearly all actives have a fitted effect of over 70% in size
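HP1-beta protein (50 nM final) preincubated 30 min at room temperature with biotinylated H3(1-18)K9me3 peptide (50 nM) in PBS pH 7.4, 0.01% Tween-20, then compound added for 30 min. AlphaScreen streptavidin donor/nickel chelate acceptor beads (10 ug/mL final), 30 min dark, luminescence read.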
JMJD2A Tudor inh = inhibitors of human JMJD2A Tudor domain. Potency, µM (titrated, usually from 114 µM), for the others: at the highest dose activity change, negative = inhibition, actives largely listed as inhibitors. AlphaScreen JMJD2A-Tudor / H3K4me3 peptide binding. 390,000 tested, 4.4% active. O75164; further: on the % scale 0 is the no-effect control and ±100 the full control effect; nearly all actives have a fitted effect of over 50% in size
Sfp PPTase inh = blocks B. subtilis Sfp PPTase activity; Q9F4F7; Biochemical Sfp PPTase activity, qHTS; Potency, µM, for the others: largest response in the series, negative = inhibition, most hits filed as inhibitors; 310,000 tested, 3.5% active; AID 1490;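 further: the enzyme is Sfp with the accession as filed and its product quenches rhodamine fluorescence; 0% = enzyme reaction without inhibitor and -100% = no enzyme wells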
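Fluorescence-quenching assay with 15 nM Sfp, 5 uM rhodamine-CoA and 12.5 uM BHQ-2-labelled ybbR peptide in pH 7.6 Hepes/MgCl2 buffer. Enzyme was pre-incubated with compound for 15 min at room temperature. Rate was taken from the 30-min fluorescence change (525/598 nm).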
PLK1 PBD inh = blocks phosphopeptide binding to human PLK1 polo-box domain; P53350; Potency, µM, inactives show max response, negative = inhibition, hits mostly inhibitors; 360,000 tested, 2.8% active; AID 720504; Plk1 PBD binding of FITC phosphopeptide, fluorescence polarization; further: series mostly up to about 57 µM; on the % scale 0 is the no-effect control and ±100 the full control effect; nearly all actives have a fitted effect of over 65% in size
G9a block = G9a (human) methyltransferase inhibition; Potency, µM (highest dose often 102 µM), for inactives: at the highest dose activity, negative = inhibition, hits mostly inhibitors; 350,000 tested, 8.8% active; G9a H3K9 monomethylation, AlphaScreen, 2 h; further: on the % scale 0 is the no-effect control and ±100 the full control effect; nearly all actives have a fitted effect of over 75% in size
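Chemiluminescent proximity detection of H3K9 monomethylation, read after 10 min bead incubation in the dark. Reaction: 20 nM G9a, 500 nM biotin-H3K9 peptide, 20 uM SAM cofactor, 2 h, room temperature, following 15 min enzyme-compound preincubation.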
* marks the source's active call; other numbers are inactive results; ? = inconclusive; · = not tested or not shown; [ ] = remark or other dose. This is a sample that favours compounds with a hit; in the whole collection about 12% have one here. The call rests on the fitted dose curve; in most records, active means well fitted curve in the direction sought with a large enough effect; inconclusive means small, poorly fitted or top-dose-only effect, or another doubt; inactive means no such curve, though single readings can be large; an effect the other way counts as inactive or inconclusive. Potency means the concentration at half of the fitted maximal effect.

SMILES	BAZ2B block	HP1b binding inh	JMJD2A Tudor inh	Sfp PPTase inh	PLK1 PBD inh	G9a block
OCCNC(=S)Nc1ccc2c(c1)OCCO2	-2.6%	30.4%	-7.8%	-6.8%	0.4%	·
O=C(Cn1nc2ccccc2n1)N/N=C/c1cc([N+](=O)[O-])ccc1O	11.2µM*	-9.5%	?	6.6%	7.52µM*	?
O=C(C1CCCN(Cc2cccnc2)C1)N1CCCCC1 (stereo not given)	22.4µM*	?	?	50.1µM*	-2.4%	3.98µM*
CCOC(=O)c1sc(N2C(=O)C(O)=C(C(=O)c3ccco3)C2c2ccco2)nc1C (stereo not given)	?	?	15.8µM*	-19.3%	?	8.91µM*
O=C(c1ccc(F)cc1)N1CCCCC(Sc2nnc3ccccn23)C1=O (stereo not given)	0.8%	9.2%	-9.6%	7.1%	-8.1%	2.6%[59 µM]
O=C1c2ccccc2C(=O)C2OC12 (stereo not given)	-14.4%	·	·	?	·	8.91µM*
CCOc1cc(/C=C2\C(=O)N(CCC#N)N=C2C)ccc1OCC(N)=O	-7.4%	58.6%	-7.3%	26.6%	18.9µM*	70.8µM*
O=C(CN1CCCC1)N1CCCC(c2ccc(F)cc2)c2ccc(F)cc21 (stereo not given)	-37.0%	?	0.891µM*	-6.9%	6.0%	28.2µM*
O=C(C1CCCCC1)N(Cc1cccnc1)c1nc2c(F)cc(F)cc2s1	?	36.8%	0.6%	·	·	-18.1%[59 µM]
CCC(=O)Nc1ccc(Cl)c(NC(=S)NC(C)=O)c1	-8.3%	8.1%	0.0%	-25.8%	-9.5%	28.2µM*
CCOC(=O)[C@]12CCC=C1N(CCC1=CCCCC1)C(=O)[C@H](CC(=O)NCc1cccc3ccccc13)C2	·	·	·	·	-16.2%	·
c1ccc(-[n+]2nc(Nc3cccc4ccccc34)sc2-c2c3ccccc3cc3ccccc23)cc1	3.55µM*	?	2.51µM*	·	-6.6%	25.8%[2.33 µM]
CC1=NN(c2ccccc2)C(=O)/C1=C\C=C\c1ccccc1	3.98µM*	10µM*	10µM*	-4.4%	0.0%	2.24µM*
CCCCCCCC1=CC2=CC(=O)C(C)(OC(C)=O)C(=O)C2=CN1CCc1ccccc1 (stereo not given)	?	·	·	-5.5%	·	39.8µM*
CCCCC(OC(=O)c1ccco1)C(=O)NCc1ccc(C)cc1 (stereo not given)	-17.0%	31.2%	-2.1%	-2.3%	-5.4%	-0.9%
CC(NC1=CC(=O)c2cccnc2C1=O)C(O)c1ccccc1 (stereo not given)	·	-17.5%	56.2µM*	·	?	·
COc1ccccc1-n1cnc2cc(NCc3ccccc3O)ccc21	35.5µM*	?	-21.3%[11.4 µM]	-3.9%	18.9µM*	?
CC(=O)Nc1ccc(NC(=O)c2ccccc2Br)cc1	·	·	·	·	-6.2%	·
C[C@H](O)C#Cc1ccc2c(c1)O[C@@H](CN(C)Cc1ccc(-c3ccccc3)cc1)[C@H](C)CN([C@@H](C)CO)S2(=O)=O	·	·	·	·	-1.8%	·
COc1ccc([N+](=O)[O-])cc1COc1cc(C)cc2oc(=O)cc(-c3ccccc3)c12	-6.7%	1.8%	-34.4%	-2.5%	-10.5%	-40.4%
COc1ccc(/C=C(\CC(=O)O)c2nc3ccccc3o2)cc1	-5.8%	24.0%	-6.3%	-11.8%	3.3%	1.7%
COc1cccc2c(=O)c3cccc(N)c3[nH]c12	?	18.7%	6.0%	22.4µM*	-4.9%	25.1µM*
CCN(CC)c1ccc(NC(=O)c2ccccc2F)cc1S(=O)(=O)Nc1ccccc1OC	-13.9%	?	?	14.1µM*	10.6µM*	6.31µM*
COc1cccc(N2CCN(C(=O)c3cc4c(s3)-c3c(C)cccc3OC4)CC2)c1	-10.5%	49.0%	-4.7%	·	·	6.5%[59 µM]
COc1ccc(CNC(=O)C2CCCN(C(=O)N3CCOc4ccccc43)C2)cc1 (stereo not given)	-4.8%	24.5%	-9.9%	·	·	-46.9%[59 µM]
SMILES	BAZ2B block	HP1b binding inh	JMJD2A Tudor inh	Sfp PPTase inh	PLK1 PBD inh	G9a block
COc1ccc(-c2nc3sc(CCNC(=O)C(=O)Nc4cccc(NC(C)=O)c4)c(C)n3n2)cc1	-29.7%	21.6%	-27.9%	·	·	-1.9%[59 µM]
CCOC(=O)C(Cc1ccc(NC(=O)/C(=C\c2ccccc2)NC(=O)c2ccccc2)cc1)N1C(=O)c2ccccc2C1=O (stereo not given)	-4.7%	45.4%	6.7%[57.1 µM]	16.7%	-3.5%	7.6%[59 µM]
Cc1c(Cl)cccc1NC(=O)CSc1nccn1C	-9.9%	12.7%	-13.1%	8.4%	-7.5%	3.0%
Cc1ccc(S(=O)(=O)Nc2cccc(C(=O)N3CCN(c4ccccc4O)CC3)c2)cc1F	-12.2%	-12.0%	-29.3%	·	-12.7%	50.1µM*
COc1cc(OC)c2c(-c3ccccc3)cc(=O)oc2c1C(CC(=O)N1CCOCC1)c1ccc(N(C)C)cc1 (stereo not given)	35.5µM*	?	31.6µM*	-0.5%	-10.3%	-5.8%[12.7 µM]
O=[N+]([O-])c1ccc2[nH]c3c(c2c1)CCCC3	?	2.6%	?	12.5%	-6.7%	39.8µM*
CCCCSCc1[nH]c(=O)[nH]c1C(=O)CCCCC(=O)OCC	?	34.9%	-14.3%	-1.4%	-24.9%	?
CCn1c(=S)[nH]c2cc(Cl)ccc21	-7.8%	46.7%	-12.8%	-7.8%	-8.6%	·
CCCn1c(=O)c2sccc2n2c(CCCC(=O)Nc3ccc(Oc4ccc(Cl)cc4)cc3)nnc12	6.6%	58.2%	-18.1%	·	·	7.3%[59 µM]
C/C=C/c1cc(CN2CCN(c3ccc(OC)cc3)CC2)c(O)c(OC)c1	28.2µM*	44.7µM*	44.7µM*	1.1%	-26.8%	35.5µM*
Cc1nc(N)sc1N=Nc1ccc(Br)cc1	25.1µM*	-33.3%	?	-13.6%	-1.3%	?
O=C(NCCCNCCCNC(=O)c1ccc(/C=N/O)nc1)c1ccc(/C=N/O)nc1	1.41µM*	44.7%	5.62µM*	14.1µM*	-21.0%	·
CC1CCCC(C)N1/N=C/c1ccc(N(C)C)cc1 (stereo not given)	-27.4%	-9.8%	-30.1%	0.0%	-2.6%	39.8µM*
COC(=O)/C=C1/S/C(=N/NC(=O)c2ccccc2C)NC1=O	56.2µM*	37.9%	?	-5.0%	0.9%	2µM*
COc1cccc(CNCC(=O)N2C(C)CCCC2C)c1 (stereo not given)	50.1µM*	?	3.55µM*	-11.5%	-4.6%	12.6µM*
N#Cc1ccc(C(=O)NCC(c2ccco2)N2CCCC2)cc1 (stereo not given)	5.9%	37.8%	19.2%[11.4 µM]	18.7%	-23.4%	?
CCc1c2c(nc3ccc4c(c13)OCCO4)-c1nc3ccccc3c(=O)n1C2	·	10.4%	-13.1%	-6.0%	·	·
CN(/N=C/c1ccc(N(C)C)cc1)C1=NS(=O)(=O)c2ccccc21	3.0%	16.1%[57 µM]	-9.6%	-2.5%	20.2%	14.4%
CNC(=S)N(Cc1ccc(OC)cc1)C1CC(=O)N(c2ccc(OC)cc2)C1=O (stereo not given)	7.4%	?	-16.2%	11.1%	-11.9%	-9.7%[59 µM]
C/C(CCN1CCc2nc(-c3ccccc3)c(-c3ccccc3)cc2C1)=N\OC[C@@H](O)COCc1ccco1	·	·	·	10.2%	·	·
O=C(CN1CCN(c2ccccc2)CC1)N1CCc2[nH]c3ccccc3c2C1	50.1µM*	-0.7%	?	2.8%	-5.4%	?
